# Experimental data: PubChem BioAssay AID504834 (National Center for Advancing Translational Sciences (NCATS), 2011)
# Among all 320,000 compounds or so, about 22,000 (6.9%) were called active. Another 27% or so got no clear call; they are omitted. The entries come from a sample that favours actives as a whole. A number with no mark means an inactive call. Calls follow the shape of the dose curve; as a rule, active = well fitted inhibition curve with a large enough effect; inconclusive = small, poorly fitted or top-dose-only effect, or another doubt; inactive = no such curve, though single readings can be large or run the other way.
# Assay: Primary qHTS for delayed death inhibitors of the malarial parasite plastid, 96 hour incubation
# Details: P. falciparum luciferase reporter growth; series mostly up to 28.7 µM; activity change, negative = inhibition: at the top concentration
# In short: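 Two parasite generations (96 h, 37 C, 5% CO2) of compound exposure in infected erythrocytes (0.05% parasitemia, 2% hematocrit). Luciferase-reporter P. falciparum; decreased luminescence indicates inhibited growth, aimed at apicoplast-acting delayed death.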
# % is scaled to controls: 0 for no effect and ±100 for the full control effect; potency is read from the fitted curve at half-maximal effect.
SMILES,"activity change, negative = inhibition",Potency
COc1cc(NC(=O)CSC(=S)N2CCCC2)c(OC)cc1Cl,-1.62%,
COc1ccc([N+](=O)[O-])cc1-c1nc2ccccc2nc1-c1ccccc1,-2.77%,
COc1cc(OC)c(C(=O)NCc2ccc3c(c2)OCO3)cc1OC,,13.1 µM (active)
COc1cc2cc(C(=O)N/N=C/c3cccc(OC)c3OC)[nH]c2cc1OC,-29.6%,
Cc1ccc2c(C)c(C(=O)N(C)Cc3ccncn3)oc2c1C,74.4%,
Cc1nc(N)nc(SCc2ccc([N+](=O)[O-])cc2)c1N,18.6%,
CC1C(=O)NC(=O)C1c1ccccc1 (configuration not stated),130%,
CCc1cccc(NC(=O)CCC(=O)O)c1,33.6%,
Cc1ccc(S(=O)(=O)N(Cc2ccccc2)c2ccccn2)cc1[N+](=O)[O-],-14.9%,
CCNS(=O)(=O)c1ccc(CCC(=O)N2CCN(c3ccc(OC)cc3)CC2)cc1,19.3%,
Cc1cccc(NC(=O)Nc2ccc3c(c2)OCO3)n1,128%,
CCC(=O)NCc1cc(-c2nn(C)c(=O)c3ccccc23)ccc1OC,28.6%,
O=C(NCc1ccccn1)c1c(O)c2c([nH]c1=O)CCCC2,,7.38 µM (active)
CCOC(=O)Cn1c(=O)n(Cc2ccc(OC)cc2)c(=O)c2cccnc21,28.9%,
CCC(=O)Nc1ccc2c(c1)nc(CCN1CCN(c3ccccn3)CC1)n2C,-14.1%,
COc1ccc(CNc2ncnc3ccccc23)cc1,-3.8%,
COc1ccc2c(c1)C(c1cccs1)=NNC(c1cccnc1)=N2,15.7%,
Cc1ccc(Sc2cc(C(=O)c3ccccc3C(=O)O)ccc2[N+](=O)[O-])cc1,-11.7%,
COc1ccccc1CNC(=O)CCCN1C(=O)NC2(CCCC2)C1=O,-3.02%,
CCn1c(=O)c([N+](=O)[O-])c(NCc2ccc3c(c2)OCO3)c2ccccc21,35.4%,
Cn1c(=O)c2c(-c3cccc(Br)c3)c(C#N)c(N)nc2n(C)c1=O,23.3%,
COc1ccccc1CNC(=O)C1CCN(S(=O)(=O)c2ccc3c(c2)CC(C)N3C(=O)C2CC2)CC1 (configuration not stated),3.97%,
CC1CC(C)CN(c2ccc(S(=O)(=O)N3CCOCC3)cc2)C1 (configuration not stated),0%,
CCn1cc(C(=O)NCC(=O)NC(C)(C)CO)c(=O)c2cc3c(cc21)OCO3,33.4%,
C/C(=N\NC(=S)NCc1ccccc1)C1CCCCC1,,6.57 µM (active)
CCCCCCCN=C(C)c1ccccc1O,22.3%,

SMILES,"activity change, negative = inhibition",Potency
Cc1ccc(Nc2nc(-c3sc(NC(=O)c4ccccc4)nc3C)cs2)cc1,,13.1 µM (active)
CCCOc1ccc2c3c(c(=O)oc2c1OCCC)CCC3,,6.57 µM (active)
COc1ccc(C2CC(=O)NC(=O)C2)cc1,31.5%,
C/C(=N\Nc1ccc(S(N)(=O)=O)cc1[N+](=O)[O-])c1cccs1,7.59%,
COc1ccc(C)cc1S(=O)(=O)N(CC(=O)Nc1cccc([N+](=O)[O-])c1)c1ccc(C)cc1,,11.7 µM (active)
CCN(CC)S(=O)(=O)c1ccc(N2CCOCC2)c(NC(=O)C2CSC3(C)CCC(=O)N23)c1 (configuration not stated),,10.4 µM (active)
CC1=C(C(=O)OC2CCCCC2)C(c2ccccc2F)NC(=O)N1 (configuration not stated),17.6%,
CCn1c(SCC(=O)Nc2ccc3c(c2)OCCO3)nnc1C(C)C,48.3%,
Cc1ccccc1C(OCC(O)CN1CCCCC1CCO)c1ccccc1 (configuration not stated),144%,
CSc1nnc(NC(=O)c2nc(S(=O)(=O)Cc3ccc(C)cc3)ncc2Cl)s1,2.67%,
COc1ccc(CCNc2nc(-c3cccc(NC(C)=O)c3)cs2)cc1OC,4.61%,
COC(=O)c1ccc(C(NC(=O)OCc2ccccc2)/C(C)=C/[C@@H](C)C(=O)NCc2ccc(OC)c(OC)c2)cc1 (some centres not stated),,11.7 µM (active)
COc1ccc(CCNC(=O)CCCCCNC(=O)N2CCn3c2nc2ccccc23)cc1OC,,14.7 µM (active)
O=C(COC(=O)Cn1[nH]c(=O)c2ccccc2c1=O)Nc1c(Cl)cccc1C(F)(F)F,34.6%,
COc1ccc(C(=O)NNc2cc(C)nc(NNC(=O)c3ccc(OC)cc3)n2)cc1,-5.06%,
Cc1ccc(S(=O)(=O)NCCC(=O)Nc2ccc(C)c(Cl)c2)cc1C,-21.6%,
COc1ccc(CNC(=O)COC(=O)c2ccc(C)c(S(=O)(=O)N3CCOCC3)c2)cc1OC,-27.4%,
Cc1ccc(CN2CCCC(C(=O)c3ccc4c(c3)OCO4)C2)cc1C (configuration not stated),-0.489%,
COc1ccc(-c2c3c(=O)n(C)c(=O)n(C)c3cn2-c2cccc(OC)c2)cc1,13.8%,
CCOc1cc(/C=N/NC(=O)c2ccc(CSc3nncn3C)cc2)ccc1OCC(=O)N1CCOCC1,,11.7 µM (active)
CCCNC(=O)c1ccccc1NC(=O)CSCc1ccc(OC)cc1,3.51%,
COc1ccc(N2C(=O)c3ccccc3NC2c2ccc(OC)c(CN3CCOCC3)c2)cc1 (configuration not stated),316%,
COc1ccccc1C(=O)NC(=O)COC(=O)c1ccco1,53.6%,
COc1ccc(C2(C)ON(c3ccccc3C(F)(F)F)C2=O)cc1 (configuration not stated),,2.62 µM (active)
COc1ccc(-c2nn(-c3ccccc3)cc2/C=C2/SC(=S)N(CCCC(=O)O)C2=O)c(C)c1,0%,
COc1ccc(OC)c(NC(=O)CN(C)CCOc2ccc(Br)cc2)c1,-21.8%,
